Here are results for one sequence from publication PMC7862700, “An all-to-all approach to the identification of sequence-specific readers for epigenetic DNA modifications on cytosine”.

Common to all, as to experiment: DAPPL (digital affinity profiling via proximity ligation, sequencing); 10 mM Tris-HCl pH 7.5, 50 mM NaCl, 1 mM DTT, 4% glycerol, room temperature, 30 min; GST-TFs on glutathione beads, 16-mer random dsDNA library, 0.1% formaldehyde crosslink after washing; high values mean tight binding
One assay has as its target T1, FLI1 (Homo sapiens, UniProt Q01543 1-452).
T1 sequence: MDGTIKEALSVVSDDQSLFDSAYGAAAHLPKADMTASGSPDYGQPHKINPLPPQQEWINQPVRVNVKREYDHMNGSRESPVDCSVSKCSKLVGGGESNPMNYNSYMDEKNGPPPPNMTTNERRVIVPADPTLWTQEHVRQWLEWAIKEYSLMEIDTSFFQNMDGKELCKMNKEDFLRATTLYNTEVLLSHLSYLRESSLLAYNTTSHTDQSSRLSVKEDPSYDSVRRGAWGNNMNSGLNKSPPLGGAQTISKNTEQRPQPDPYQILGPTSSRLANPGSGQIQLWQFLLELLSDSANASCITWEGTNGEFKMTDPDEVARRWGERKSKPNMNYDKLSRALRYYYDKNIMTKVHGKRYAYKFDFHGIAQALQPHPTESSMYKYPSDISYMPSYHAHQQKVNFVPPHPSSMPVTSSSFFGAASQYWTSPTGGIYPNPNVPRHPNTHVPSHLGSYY
As to conditions: protein: recombinant; tags: N-terminal GST; dsDNA, one strand shown. Summed up:
(§1)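 The binding signal reported is, for every hexamer, its read frequency for a factor over its read frequency for the tag-only sample. Reads came from pools of yeast-expressed, GST-fused human transcription factors on glutathione beads, barcoded with DNA and mixed with that sample, which were incubated with 200 nmole of a random double-stranded 16-mer DNA library in Tris/NaCl/DTT/glycerol buffer at room temperature for 30 min. After washing, the pools were crosslinked with 0.1% formaldehyde, proximity-ligated with BsaI/T4 ligase for 1 h at 37 °C, PCR-amplified and sequenced on an Illumina NextSeq500.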

Another assay concerns the target T2, ELK1 (Homo sapiens, UniProt P19419 1-428).
T2 sequence: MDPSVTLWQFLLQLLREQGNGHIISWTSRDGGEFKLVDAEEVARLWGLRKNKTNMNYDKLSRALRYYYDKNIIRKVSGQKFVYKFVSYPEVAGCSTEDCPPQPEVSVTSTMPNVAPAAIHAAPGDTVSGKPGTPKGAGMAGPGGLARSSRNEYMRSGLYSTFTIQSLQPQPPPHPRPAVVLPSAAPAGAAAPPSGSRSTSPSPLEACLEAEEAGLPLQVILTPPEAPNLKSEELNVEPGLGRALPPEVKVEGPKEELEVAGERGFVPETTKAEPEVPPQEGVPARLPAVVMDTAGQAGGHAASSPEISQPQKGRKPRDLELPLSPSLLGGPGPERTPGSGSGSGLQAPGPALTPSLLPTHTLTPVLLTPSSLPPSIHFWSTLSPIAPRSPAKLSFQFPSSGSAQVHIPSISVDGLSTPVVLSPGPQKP
As to conditions: protein: recombinant; tags: N-terminal GST; dsDNA, one strand shown. Summed up:
as §1

Another assay has as its target T3, GABPA (Homo sapiens, UniProt Q06546 1-454).
T3 sequence: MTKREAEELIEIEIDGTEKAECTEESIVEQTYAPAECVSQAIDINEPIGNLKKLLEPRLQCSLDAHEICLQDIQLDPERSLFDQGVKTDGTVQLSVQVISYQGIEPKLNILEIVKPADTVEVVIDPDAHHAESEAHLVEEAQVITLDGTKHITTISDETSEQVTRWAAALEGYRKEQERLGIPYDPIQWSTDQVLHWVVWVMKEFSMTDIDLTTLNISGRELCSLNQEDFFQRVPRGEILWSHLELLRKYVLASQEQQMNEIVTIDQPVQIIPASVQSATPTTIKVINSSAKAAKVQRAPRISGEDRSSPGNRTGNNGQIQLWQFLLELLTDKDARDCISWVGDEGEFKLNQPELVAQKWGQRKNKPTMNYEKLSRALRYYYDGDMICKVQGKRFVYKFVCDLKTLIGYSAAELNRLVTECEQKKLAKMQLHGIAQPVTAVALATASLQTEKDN
As to conditions: protein: recombinant; tags: N-terminal GST; dsDNA, one strand shown. The method, boiled down:
as §1

Another assay concerns the target T4, ERG (Homo sapiens, UniProt P11308 1-479).
T4 sequence: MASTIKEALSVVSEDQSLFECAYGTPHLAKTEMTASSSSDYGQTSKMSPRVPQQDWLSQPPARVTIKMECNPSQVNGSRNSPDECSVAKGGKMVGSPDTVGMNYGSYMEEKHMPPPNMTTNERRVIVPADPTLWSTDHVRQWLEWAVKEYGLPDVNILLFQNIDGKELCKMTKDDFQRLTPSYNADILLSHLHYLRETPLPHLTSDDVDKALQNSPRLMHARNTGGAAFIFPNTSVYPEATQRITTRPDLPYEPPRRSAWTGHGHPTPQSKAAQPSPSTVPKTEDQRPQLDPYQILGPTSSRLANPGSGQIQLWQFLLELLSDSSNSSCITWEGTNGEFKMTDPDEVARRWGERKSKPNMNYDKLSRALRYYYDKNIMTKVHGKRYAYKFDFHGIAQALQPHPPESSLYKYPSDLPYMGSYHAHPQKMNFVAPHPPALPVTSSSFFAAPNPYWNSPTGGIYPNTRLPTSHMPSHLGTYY
As to conditions: protein: recombinant; tags: N-terminal GST; dsDNA, one strand shown. Summed up:
as §1

The next assay deals with ELF1 (Homo sapiens, UniProt P32519 1-619). As to conditions: protein: recombinant; tags: N-terminal GST; dsDNA, one strand shown. Summed up:
as §1

For another assay, the target named is T5, EHF (Homo sapiens, UniProt Q9NZC4 1-300).
T5 sequence: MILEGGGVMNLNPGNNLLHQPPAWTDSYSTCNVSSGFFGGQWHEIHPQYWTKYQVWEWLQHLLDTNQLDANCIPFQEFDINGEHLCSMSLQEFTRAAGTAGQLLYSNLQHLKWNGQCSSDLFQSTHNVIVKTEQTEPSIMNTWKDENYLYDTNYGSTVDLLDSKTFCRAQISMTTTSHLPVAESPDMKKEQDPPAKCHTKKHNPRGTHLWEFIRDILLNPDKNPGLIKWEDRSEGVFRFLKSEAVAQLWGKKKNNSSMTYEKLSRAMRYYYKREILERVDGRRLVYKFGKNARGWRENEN
As to conditions: protein: recombinant; tags: N-terminal GST; dsDNA, one strand shown. Summed up: as §1

For another assay, the target named is SPI1 (Homo sapiens, UniProt P17947 1-270). As to conditions: protein: recombinant; tags: N-terminal GST; dsDNA, one strand shown. Summed up: as §1
In the next assay the target is SPIB (Homo sapiens, UniProt Q01892 1-262). As to conditions: protein: recombinant; tags: N-terminal GST; dsDNA, one strand shown. The method, boiled down: as §1
A further assay concerns the target T6, ELK3 (Homo sapiens, UniProt P41970 1-407).
T6 sequence: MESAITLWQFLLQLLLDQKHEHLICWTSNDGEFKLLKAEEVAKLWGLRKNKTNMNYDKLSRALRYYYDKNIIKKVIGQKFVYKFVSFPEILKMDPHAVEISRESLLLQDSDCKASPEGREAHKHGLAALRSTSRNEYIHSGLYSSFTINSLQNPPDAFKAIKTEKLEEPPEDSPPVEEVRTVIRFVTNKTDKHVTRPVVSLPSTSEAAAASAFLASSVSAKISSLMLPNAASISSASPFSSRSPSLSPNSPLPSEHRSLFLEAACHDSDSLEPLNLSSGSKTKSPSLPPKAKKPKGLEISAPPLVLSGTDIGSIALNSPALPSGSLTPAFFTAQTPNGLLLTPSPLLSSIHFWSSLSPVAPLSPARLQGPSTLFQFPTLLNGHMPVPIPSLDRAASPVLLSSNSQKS
As to conditions: protein: recombinant; tags: N-terminal GST; dsDNA, one strand shown. Summed up: as §1

The target of a further assay is T7, FEV (Homo sapiens, UniProt Q99581 1-238).
T7 sequence: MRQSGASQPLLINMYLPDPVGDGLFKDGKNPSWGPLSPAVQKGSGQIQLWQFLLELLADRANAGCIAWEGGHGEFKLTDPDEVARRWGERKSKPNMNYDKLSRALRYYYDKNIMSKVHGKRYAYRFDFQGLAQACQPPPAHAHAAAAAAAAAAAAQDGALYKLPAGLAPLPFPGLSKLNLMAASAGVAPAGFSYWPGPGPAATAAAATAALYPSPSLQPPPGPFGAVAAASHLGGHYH
As to conditions: protein: recombinant; tags: N-terminal GST; dsDNA, one strand shown. Summed up: as §1

The target in a further assay is ETV5 (Homo sapiens, UniProt P41161 1-510). As to conditions: protein: recombinant; tags: N-terminal GST; dsDNA, one strand shown. The method, boiled down:
as §1

For a further assay, the target named is HSF1 (Homo sapiens, UniProt Q00613 1-529). As to conditions: protein: recombinant; tags: N-terminal GST; chain copies: 3; dsDNA, one strand shown. Summed up:
as §1

Another assay has as its target T8, SPIC (Homo sapiens, UniProt Q8N5J4 1-248).
T8 sequence: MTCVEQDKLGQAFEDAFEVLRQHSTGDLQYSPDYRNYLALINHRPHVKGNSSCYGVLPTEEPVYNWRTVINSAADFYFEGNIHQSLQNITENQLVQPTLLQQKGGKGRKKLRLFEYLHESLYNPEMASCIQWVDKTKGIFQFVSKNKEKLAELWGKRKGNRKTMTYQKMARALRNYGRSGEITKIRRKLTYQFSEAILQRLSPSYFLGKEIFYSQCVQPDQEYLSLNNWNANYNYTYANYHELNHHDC
As to conditions: protein: recombinant; tags: N-terminal GST; dsDNA, one strand shown. Summed up:
as §1

The next assay has as its target ELF4 (Homo sapiens, UniProt Q99607 1-663). As to conditions: protein: recombinant; tags: N-terminal GST; dsDNA, one strand shown. Summed up: as §1
A further assay has as its target T9, ELK4 (Homo sapiens, UniProt P28324-2 1-405).
T9 sequence: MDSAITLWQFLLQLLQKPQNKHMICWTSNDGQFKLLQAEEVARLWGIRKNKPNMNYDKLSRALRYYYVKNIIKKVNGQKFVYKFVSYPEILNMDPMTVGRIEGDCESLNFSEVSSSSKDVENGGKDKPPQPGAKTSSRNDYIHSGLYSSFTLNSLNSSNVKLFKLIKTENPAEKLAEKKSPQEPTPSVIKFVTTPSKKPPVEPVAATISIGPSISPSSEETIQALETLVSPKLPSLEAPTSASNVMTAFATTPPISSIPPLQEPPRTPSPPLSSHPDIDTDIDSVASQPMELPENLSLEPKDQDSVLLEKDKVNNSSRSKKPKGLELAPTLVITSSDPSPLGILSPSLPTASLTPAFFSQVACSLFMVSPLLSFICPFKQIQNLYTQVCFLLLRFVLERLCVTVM
As to conditions: protein: recombinant; tags: N-terminal GST; dsDNA, one strand shown. Summed up: as §1

The target in a further assay is T10, ETV2 (Homo sapiens, UniProt O00321 1-342).
T10 sequence: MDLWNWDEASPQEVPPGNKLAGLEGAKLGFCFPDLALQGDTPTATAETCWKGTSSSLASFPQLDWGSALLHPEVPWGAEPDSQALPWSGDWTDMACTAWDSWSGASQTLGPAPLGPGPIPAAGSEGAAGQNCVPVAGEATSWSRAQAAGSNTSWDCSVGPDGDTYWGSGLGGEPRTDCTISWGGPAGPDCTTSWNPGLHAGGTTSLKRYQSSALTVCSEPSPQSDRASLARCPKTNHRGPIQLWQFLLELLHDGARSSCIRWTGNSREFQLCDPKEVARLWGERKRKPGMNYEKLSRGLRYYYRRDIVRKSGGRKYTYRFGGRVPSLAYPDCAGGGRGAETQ
As to conditions: protein: recombinant; tags: N-terminal GST; dsDNA, one strand shown. The method, boiled down:
as §1

Another assay concerns the target CRX (Homo sapiens, UniProt O43186 1-299). As to conditions: protein: recombinant; tags: N-terminal GST; dsDNA, one strand shown. The method, boiled down: as §1
The target of a further assay is ETV1 (Homo sapiens, UniProt P50549 1-477). As to conditions: protein: recombinant; tags: N-terminal GST; dsDNA, one strand shown. Summed up:
as §1

Chain of ELF1 (P32519 whole entry): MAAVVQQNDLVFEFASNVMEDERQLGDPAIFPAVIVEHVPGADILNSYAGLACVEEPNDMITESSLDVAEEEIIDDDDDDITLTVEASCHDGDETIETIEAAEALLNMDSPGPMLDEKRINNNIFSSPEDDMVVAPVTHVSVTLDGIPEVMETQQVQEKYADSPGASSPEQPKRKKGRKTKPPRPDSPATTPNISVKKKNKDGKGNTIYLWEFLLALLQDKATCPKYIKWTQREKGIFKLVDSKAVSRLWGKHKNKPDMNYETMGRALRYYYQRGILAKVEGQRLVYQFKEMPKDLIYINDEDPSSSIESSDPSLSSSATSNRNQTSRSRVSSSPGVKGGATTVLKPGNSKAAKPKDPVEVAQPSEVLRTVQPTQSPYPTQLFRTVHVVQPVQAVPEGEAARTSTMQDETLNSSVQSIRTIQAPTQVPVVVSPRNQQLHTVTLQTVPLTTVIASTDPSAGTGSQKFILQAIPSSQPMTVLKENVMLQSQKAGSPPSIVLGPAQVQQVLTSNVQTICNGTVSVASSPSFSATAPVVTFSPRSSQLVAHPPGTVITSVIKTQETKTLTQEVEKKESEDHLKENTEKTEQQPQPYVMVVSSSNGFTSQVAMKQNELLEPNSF
Chain of ELF4 (Q99607 whole entry): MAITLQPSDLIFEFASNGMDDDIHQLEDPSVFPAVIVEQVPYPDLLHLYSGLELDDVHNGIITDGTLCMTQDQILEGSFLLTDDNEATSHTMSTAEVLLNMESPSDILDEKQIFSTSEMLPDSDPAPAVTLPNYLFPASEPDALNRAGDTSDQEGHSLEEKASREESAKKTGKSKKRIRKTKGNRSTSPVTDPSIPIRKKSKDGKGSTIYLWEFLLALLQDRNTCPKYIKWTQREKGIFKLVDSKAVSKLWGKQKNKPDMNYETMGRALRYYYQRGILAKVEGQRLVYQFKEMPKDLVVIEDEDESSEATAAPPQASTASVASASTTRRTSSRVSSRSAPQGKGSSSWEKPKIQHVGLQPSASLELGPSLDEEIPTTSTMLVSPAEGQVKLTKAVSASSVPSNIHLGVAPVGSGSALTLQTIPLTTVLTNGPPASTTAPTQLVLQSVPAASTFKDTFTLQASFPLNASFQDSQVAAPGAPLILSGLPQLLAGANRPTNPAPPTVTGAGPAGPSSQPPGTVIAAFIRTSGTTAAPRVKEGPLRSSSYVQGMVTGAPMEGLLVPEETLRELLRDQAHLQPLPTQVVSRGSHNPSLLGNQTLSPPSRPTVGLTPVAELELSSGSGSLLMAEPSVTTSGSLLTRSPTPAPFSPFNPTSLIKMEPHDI
Chain of HSF1 (Q00613 whole entry): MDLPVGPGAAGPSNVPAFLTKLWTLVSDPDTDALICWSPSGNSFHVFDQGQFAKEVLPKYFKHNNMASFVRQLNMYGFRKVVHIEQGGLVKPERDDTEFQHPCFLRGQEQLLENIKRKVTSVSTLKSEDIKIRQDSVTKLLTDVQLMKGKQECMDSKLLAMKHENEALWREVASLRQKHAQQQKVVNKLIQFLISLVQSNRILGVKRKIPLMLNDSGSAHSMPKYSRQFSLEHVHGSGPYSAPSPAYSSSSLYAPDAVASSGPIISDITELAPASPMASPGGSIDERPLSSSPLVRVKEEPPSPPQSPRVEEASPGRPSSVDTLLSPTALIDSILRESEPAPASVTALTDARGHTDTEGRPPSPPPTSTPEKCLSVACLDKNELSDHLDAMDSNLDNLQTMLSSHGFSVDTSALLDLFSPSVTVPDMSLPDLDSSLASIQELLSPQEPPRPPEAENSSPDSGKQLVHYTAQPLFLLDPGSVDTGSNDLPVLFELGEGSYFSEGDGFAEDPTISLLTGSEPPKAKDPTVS
Chain of ETV1 (P50549 whole entry): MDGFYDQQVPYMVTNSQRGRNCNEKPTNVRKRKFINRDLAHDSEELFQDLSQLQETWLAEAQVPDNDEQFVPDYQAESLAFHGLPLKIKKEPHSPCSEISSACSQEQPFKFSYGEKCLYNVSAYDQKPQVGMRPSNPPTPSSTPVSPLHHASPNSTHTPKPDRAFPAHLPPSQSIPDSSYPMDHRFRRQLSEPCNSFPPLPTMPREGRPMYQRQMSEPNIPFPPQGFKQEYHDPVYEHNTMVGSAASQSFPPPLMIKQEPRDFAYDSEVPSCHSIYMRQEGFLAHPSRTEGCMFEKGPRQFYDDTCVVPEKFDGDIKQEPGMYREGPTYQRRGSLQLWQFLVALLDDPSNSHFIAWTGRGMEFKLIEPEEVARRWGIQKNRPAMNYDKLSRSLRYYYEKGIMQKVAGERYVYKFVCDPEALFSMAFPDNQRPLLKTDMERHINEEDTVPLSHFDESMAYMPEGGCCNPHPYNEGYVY
Chain of ETV5 (P41161 whole entry): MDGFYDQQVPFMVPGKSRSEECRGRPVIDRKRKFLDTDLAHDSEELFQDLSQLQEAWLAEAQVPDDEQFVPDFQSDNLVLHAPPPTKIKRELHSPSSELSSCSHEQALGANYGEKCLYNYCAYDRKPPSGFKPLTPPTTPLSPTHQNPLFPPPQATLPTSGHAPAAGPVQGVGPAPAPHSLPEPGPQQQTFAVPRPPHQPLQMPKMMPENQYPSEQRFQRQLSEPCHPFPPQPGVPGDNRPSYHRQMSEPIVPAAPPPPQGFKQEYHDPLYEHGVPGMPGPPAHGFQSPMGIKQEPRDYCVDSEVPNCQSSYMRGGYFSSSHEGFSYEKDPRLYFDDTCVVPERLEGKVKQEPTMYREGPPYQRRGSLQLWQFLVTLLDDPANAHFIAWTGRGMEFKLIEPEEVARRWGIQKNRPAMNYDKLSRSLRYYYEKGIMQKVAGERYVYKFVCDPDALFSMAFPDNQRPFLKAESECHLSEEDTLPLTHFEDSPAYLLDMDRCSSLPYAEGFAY
Chain of CRX (O43186 whole entry): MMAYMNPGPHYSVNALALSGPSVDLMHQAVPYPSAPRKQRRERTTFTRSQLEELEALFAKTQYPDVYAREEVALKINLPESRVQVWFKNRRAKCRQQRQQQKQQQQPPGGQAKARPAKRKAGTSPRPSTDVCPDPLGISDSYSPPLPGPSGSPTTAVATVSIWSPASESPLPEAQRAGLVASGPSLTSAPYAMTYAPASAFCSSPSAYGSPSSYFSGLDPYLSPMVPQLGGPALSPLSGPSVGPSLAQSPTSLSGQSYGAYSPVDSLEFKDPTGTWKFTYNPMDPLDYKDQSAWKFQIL
Chain of SPIB (Q01892 whole entry): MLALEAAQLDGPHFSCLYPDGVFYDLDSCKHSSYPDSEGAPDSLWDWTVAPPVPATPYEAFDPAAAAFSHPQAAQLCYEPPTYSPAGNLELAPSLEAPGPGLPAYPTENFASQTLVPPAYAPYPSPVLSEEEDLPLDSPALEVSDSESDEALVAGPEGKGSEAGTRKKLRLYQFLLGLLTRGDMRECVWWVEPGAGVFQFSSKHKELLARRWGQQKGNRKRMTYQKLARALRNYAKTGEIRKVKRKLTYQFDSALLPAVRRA

On to CCACGA, for which the binding signal with FLI1 is 1.18 fold enrichment (6-mer frequency, TF over GST control); with ELK1, 1.17 fold enrichment (6-mer frequency, TF over GST control); in the assay with GABPA, 1.19 fold enrichment (6-mer frequency, TF over GST control); with ERG, 1.12 fold enrichment (6-mer frequency, TF over GST control); with ELF1 it was 1.1 fold enrichment (6-mer frequency, TF over GST control); in the assay with EHF, 1.23 fold enrichment (6-mer frequency, TF over GST control). For the same sequence, the binding signal with SPI1 was 1.12 fold enrichment (6-mer frequency, TF over GST control); in the assay with SPIB, 1.06 fold enrichment (6-mer frequency, TF over GST control); in the assay with ELK3, 1.16 fold enrichment (6-mer frequency, TF over GST control); with FEV, 1.11 fold enrichment (6-mer frequency, TF over GST control); with ETV5 it was 1.02 fold enrichment (6-mer frequency, TF over GST control); with HSF1, 1.12 fold enrichment (6-mer frequency, TF over GST control). In addition, the binding signal with SPIC is 1.17 fold enrichment (6-mer frequency, TF over GST control); with ELF4, 1.1 fold enrichment (6-mer frequency, TF over GST control); with ELK4, 1.18 fold enrichment (6-mer frequency, TF over GST control); with ETV2, 1.09 fold enrichment (6-mer frequency, TF over GST control); with CRX, 1 fold enrichment (6-mer frequency, TF over GST control); with ETV1, 1.02 fold enrichment (6-mer frequency, TF over GST control).
